Screens (PubChem)
Lassa entry inh = blocks Lassa virus binding to or entry into cells; Lassa virus pseudotype entry inhibition, cell reporter; Potency, µM (top dose mostly 37.9 µM), most hits filed as inhibitors; 300,000 tested, 1.2% active; calls by dose curve; tested in HEK293 cells; note: nearly all actives have a fitted effect of over 50% in size
VACV Venus inh = inhibitors of vaccinia virus (Venus reporter). Vaccinia virus Venus reporter expression, fluorescence. Potency, µM (titrated, usually from 36.5 µM), hits mostly inhibitors. 330,000 tested, 0.46% active; calls by dose curve; tested in A549 cells; note: nearly all actives have a fitted effect of over 30% in size
HCMV inh = human cytomegalovirus inhibition; 410,000 tested, 4.5% active; HFF cells, HCMV-luciferase reporter, 72 h; active compounds read low; activity change, negative = inhibition, % at 57.5 µM; in the data active = activity change below about -60%; inconclusive = no clear call, values can overlap the other calls; inactive = above about -39%
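Inhibition of viral replication was scored as loss of reporter luminescence in HFFs infected with HCMV-luciferase (MOI 1 PFU/cell) for 72 h; compounds tested at 2 doses, normalized to buffer and Salinomycin controls.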
FMDV antiviral = antivirals against foot and mouth disease virus | Potency, µM (doses to about 57.9 µM), usual class: inhibitors | AID 1159524 | FMDV antiviral cell-based qHTS | 410,000 tested, 1.2% active; calls by dose curve; tested in HEK293T cells; note: read-out not given here; nearly all actives have a fitted effect of over 45% in size
MARV entry inh = inhibitors of Marburg virus binding or cell entry. Marburg virus pseudotyped entry inhibition, cell reporter. Potency, µM (top dose mostly 37.8 µM), most hits filed as inhibitors. 300,000 tested, 1.8% active; calls by dose curve; tested in HEK293 cells
Vaccinia mCherry = vaccinia inhibition (mCherry reporter); Vaccinia virus mCherry reporter infection, fluorescence; Potency, µM (highest dose often 36.5 µM), hits mostly inhibitors; 310,000 tested, 0.63% active; AID 720579; calls by dose curve; tested in A549 cells; note: nearly all actives have a fitted effect of over 35% in size
Large screens that a line does not name were inactive. An excerpt weighted towards active compounds, which were near 6.5% of everything screened.

COc1ccc2c3n([n+]([O-])c2c1)C(C)CN=C3c1cc(Cl)c(N)c(Cl)c1 (stereo not drawn)	none (no result: Lassa entry inh, VACV Venus inh, FMDV antiviral, MARV entry inh, Vaccinia mCherry)
Cc1ccccc1C(=O)N1CCC2CC1c1cc(-c3ccc(F)cc3)ccc12 (stereo not drawn)	FMDV antiviral 32µM (no result: Lassa entry inh, MARV entry inh)
COC(=O)c1ccc(NC(=O)CC2Nc3cc(C)c(C)cc3NC2=O)cc1 (stereo not drawn)	Lassa entry inh inconclusive, HCMV inh -99, FMDV antiviral inconclusive
CC(=O)N1CCN(c2ccc(NC(=O)c3ccc4c(c3)OCCO4)cc2Cl)CC1	Lassa entry inh inconclusive, FMDV antiviral inconclusive, MARV entry inh inconclusive
CC(=O)Oc1cccc(N2C(=O)c3cccc4c([N+](=O)[O-])ccc(c34)C2=O)c1	HCMV inh -94 (no result: Lassa entry inh, VACV Venus inh, MARV entry inh, Vaccinia mCherry)
Cc1cccn2c(Nc3ccccc3)c(-c3ccccn3)nc12	HCMV inh -66.2, MARV entry inh inconclusive, Vaccinia mCherry inconclusive
Cc1ccc(-n2c(=O)c3c(cnn3C)n(CC(=O)Nc3c(C)cccc3C)c2=O)cc1	none
N#CC1=C(N)OC2=C(C(=O)CC(c3ccccc3)C2)C1c1ccc2c(c1)OCO2 (stereo not drawn)	Lassa entry inh 13µM, HCMV inh inconclusive, FMDV antiviral inconclusive
Cc1ccc(C)c(N2C(=O)N(Cc3ccccc3C)c3ccccc3S2(=O)=O)c1	FMDV antiviral inconclusive (no result: MARV entry inh)
CC=C[C@@H]1Oc2ccc(OC)cc2N2C(=O)[C@H](C)[C@@H](OCOC)[C@H]12	none (no result: Lassa entry inh, VACV Venus inh, HCMV inh, FMDV antiviral, Vaccinia mCherry)
CC(C)(C)OC(=O)NCCCCCNC(=O)c1[nH]cnc1C(=O)Nc1ccc(Cl)cc1	VACV Venus inh inconclusive, FMDV antiviral 32µM, Vaccinia mCherry 11µM (no result: Lassa entry inh, MARV entry inh)
CCn1nc(C)cc1C(=O)NCC1CCC2(CCN(Cc3ccccc3F)CC2)O1 (stereo not drawn)	none (no result: Lassa entry inh, HCMV inh, MARV entry inh)
CC(C)CCNC(=O)c1ccc2nc(CCc3ccccc3)oc2c1	none (no result: MARV entry inh)
Nc1nc(=O)n(C2CC(O)C(CO)O2)cc1F (stereo not drawn)	Lassa entry inh inconclusive, VACV Venus inh inconclusive, HCMV inh -97, MARV entry inh inconclusive, Vaccinia mCherry inconclusive
CC(=O)Nc1ccc(N(C(=O)c2ccco2)C(C(=O)NC2CCCC2)c2cccs2)cc1 (stereo not drawn)	none
CC(=O)N1CCc2c(sc3c2c(=O)n(CCc2ccccc2)c(=O)n3Cc2ccc(F)cc2)C1	HCMV inh -61, FMDV antiviral inconclusive, MARV entry inh inconclusive (no result: Lassa entry inh)
CCCNC(=O)Cn1c(SCc2ccccc2C)nc2ccncc21	none (no result: Lassa entry inh, HCMV inh, FMDV antiviral, MARV entry inh)
COc1ccc([N+](=O)[O-])cc1NC(=O)C(C)OC(=O)c1ccccc1C(=O)c1ccc(Cl)cc1 (stereo not drawn)	Lassa entry inh inconclusive, HCMV inh -65
COCCn1cnc2cnc(Nc3cc(OC)c(OC)c(OC)c3)cc21	none (no result: Lassa entry inh, VACV Venus inh, FMDV antiviral, MARV entry inh, Vaccinia mCherry)
COCCNC(=S)N/N=C1\CC(C)CC(C)(C)C1 (stereo not drawn)	HCMV inh -76
CC(C)(C)c1ccc(CC(=O)N2CCC2(C)C(=O)Nc2ccc3[nH]ncc3c2)cc1 (stereo not drawn)	HCMV inh -86, Vaccinia mCherry inconclusive (no result: Lassa entry inh, MARV entry inh)
Cc1ccc(-c2ccnc(-n3ncc(C(=O)NC[C@@H]4CCCN5CCCC[C@H]45)c3C3CC3)n2)o1	none (no result: Lassa entry inh, HCMV inh, MARV entry inh)
COc1ccc(-c2noc(N3CCC(C(=O)N(C)c4cc(Cl)ccc4OC)CC3)n2)cc1	FMDV antiviral inconclusive (no result: MARV entry inh)
COc1cc(C(=O)NN=Cc2ccc(N(C)C)cc2)cc(OC)c1OC	VACV Venus inh inconclusive, HCMV inh -66 (no result: Lassa entry inh, MARV entry inh)
CC(C)(C)Cc1c(-c2ccc(F)cc2)nc2ccc(Br)cn12	HCMV inh -75.9 (no result: Lassa entry inh, MARV entry inh)
Cc1ccc(N2CCN(C(=O)Nc3cn(CC(C)C)c(=O)c4ccccc34)CC2)c(C)c1	Vaccinia mCherry inconclusive (no result: MARV entry inh)
O=C(NCc1cccs1)c1ccc2ccccc2n1	Lassa entry inh 6.5µM
O=C(Cc1ccc([N+](=O)[O-])cc1)N/N=C/c1ccc([N+](=O)[O-])o1	VACV Venus inh 11µM, Vaccinia mCherry 10µM (no result: Lassa entry inh, MARV entry inh)
Cc1ccc(CCNC(=O)c2cnc3c(C)cccn3c2=O)cc1	none (no result: MARV entry inh)
CC(=O)c1ccc(NC(=O)CSc2nc(C3CCCC3)nc3c2c(=O)n(C)c(=O)n3C)cc1	FMDV antiviral inconclusive (no result: MARV entry inh)
COc1cc(C(=O)c2cocc2C(=O)c2ccc3c(c2)OCO3)cc(OC)c1OC	MARV entry inh inconclusive
